Reference: PubChem BioAssay (NCI)
The panel holds about 79,000 compounds, 15% with a hit somewhere; the sample as a whole holds those more often. Active and inactive are the calls of the source. No stated cut-off is given here; in the data, active means growth inhibition above about 70%; inactive means the rest.

What was measured:
[1] = NCI Yeast Anticancer Drug Screen. Data for the rad50 strain (AID 155);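 further: 0% = growth of vehicle-only cultures of the same strain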; conditions: S. cerevisiae rad50 strain growth inhibition; at 50.0 µM; active compounds read high
Method in brief: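 A DNA repair-deficient yeast mutant serves as the test organism; compound-induced growth inhibition is calculated against vehicle-treated cells.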

[2] = NCI Yeast Anticancer Drug Screen. Data for the mec2-1 strain (AID 157); conditions: S. cerevisiae mec2-1 strain, at 50.0 µM, active compounds read high
Method in brief: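 Vehicle-treated cultures served as reference for growth inhibition of compound-exposed mec2-1 yeast.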

[3] = NCI Yeast Anticancer Drug Screen. Data for the sgs1 mgt1 strain (AID 161);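 further: 0% = growth of cultures given vehicle only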; conditions: S. cerevisiae sgs1 mgt1 strain, at 50.0 µM, active compounds read high
Method in brief: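 Inhibition of yeast growth, normalised to vehicle-treated controls, is reported for a strain bearing genetic alterations in DNA damage repair.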

[4] = NCI Yeast Anticancer Drug Screen. Data for the cln2 rad14 strain (AID 165);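 further: 0% = growth equal to vehicle treated cultures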; conditions: S. cerevisiae cln2 rad14 strain, at 50.0 µM, active compounds read high
Method in brief: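 Each compound was tested on cln2 rad14 yeast. Inhibition of growth was calculated against vehicle-exposed controls.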

[5] = NCI Yeast Anticancer Drug Screen. Data for the bub3 strain (AID 167); conditions: S. cerevisiae bub3 mutant strain, at 50.0 µM, active compounds read high
Method in brief: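 Inhibition values come from growth of compound-treated mutant yeast normalised to vehicle-treated controls.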

[6] = NCI Yeast Anticancer Drug Screen. Data for the mlh1 rad18 strain (AID 175); conditions: S. cerevisiae mlh1 rad18 strain growth inhibition; at 50.0 µM; active compounds read high
Method in brief: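 Vehicle-treated cultures served as the reference for growth inhibition in a yeast strain carrying DNA damage repair alterations exposed to each compound.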

Measured: growth inhibition

COc1ccc(C(=O)O[C@H]2CC[C@@]3(C)[C@@H]4CC[C@H]5[C@]6(O)C[C@H](O)[C@@]7(O)[C@@H](CN8C[C@@H](C)CC[C@H]8[C@@]7(C)O)[C@]6(O)C[C@@]53OC24O)cc1OC
inactive: [1] -16.7% | [2] -32% | [3] -28.9% | [4] 6.4% | [5] -28.8% | [6] -5.15%

COCC(=O)CP(=O)(OC)OC
inactive: [1] -20.6% | [2] -19.6% | [3] -11.6% | [4] 18.6% | [5] -14.7% | [6] 1.35%

COC(=O)c1cc([N+](=O)[O-])cc([N+](=O)[O-])c1
inactive: [1] 9% | [2] 32.2% | [3] 16.5% | [4] -8.4% | [5] 18.4% | [6] 34.1%

O=S(=O)(O)C1CCC(O)C2[N-]CCCC21.O=S(=O)(O)C1CCC(O)C2[N-]CCCC21.[Ni+2] (stereo unspecified)
inactive: [1] 50.8% | [2] -4.3% | [3] 27.9% | [4] -13.4% | [5] 8.4% | [6] 23.9%

CC(C)OP(=O)(NC(=S)c1ccccc1)OC(C)C
inactive: [1] 19.1% | [2] 21% | [3] 36.4% | [4] 11.4% | [5] 13.8% | [6] 13.9%

CCC[CH2][Sn]([CH2]CCC)([CH2]CCC)[CH2]CCNCCCN(C)C
active: [1] 99.3% | [2] 99.7% | [3] 99.5% | [4] 99% | [5] 98.8% | [6] 99.2%

N#CN=C(N)NC#N
inactive: [1] 24.1% | [2] 12.9% | [3] 7.3% | [4] 0.55% | [5] 13.8% | [6] 17.1%

CCOC(=O)c1c(SC)nc(-c2ccc(Cl)cc2)sc1=N
inactive: [1] 18.4% | [2] 19.6% | [3] 24.8% | [4] 25.9% | [5] 28.1% | [6] -19.7%

CC(=O)Nc1cc([As]=O)ccc1O (stereo unspecified)
inactive: [1] 29.2% | [2] 25.2% | [3] 31.8% | [4] 10.6% | [5] 50.8% | [6] 32.6%

C=C[Se](=C(C#N)C#N)c1ccccc1 (stereo unspecified)
inactive: [1] -3.35% | [2] 28% | [3] 5.75% | [4] 4.35% | [5] -16.4% | [6] 0.7%

O=C(CN1C(=O)C2CCCCC2C1=O)N1CC1 (stereo unspecified)
inactive: [1] -7.8% | [2] 0.1% | [3] -11.7% | [4] 5.85% | [5] -6.6% | [6] -9.3%

CCCCOP(=O)(OCCCC)SCl
inactive: [1] -9.4% | [2] 1.7% | [3] 3.2% | [4] 13.9% | [5] -11.1% | [6] 6%

O=C1NC(=O)C2(c3ccccc3)CCN1C2=O (stereo unspecified)
inactive: [1] 1.35% | [2] 4.6% | [3] 1.8% | [4] -7% | [5] -12.2% | [6] 10%

Fc1ccccc1N=C=S
inactive: [1] 4.55% | [2] -12% | [3] 5.65% | [4] 18.1% | [5] 14.6% | [6] 2.75%

CCCCOCN(CCc1ccccc1)COCCCC
inactive: [1] 15.7% | [2] 5.8% | [3] 24.2% | [4] 19.2% | [5] 10.2% | [6] 25.6%

COc1ccc(CC(C)NO)cc1 (stereo unspecified)
inactive: [1] -16.2% | [2] 8.8% | [3] -11.9% | [4] 11.7% | [5] 2.35% | [6] -32.5%

CCCCCCCCP(=O)(O)OP(=O)(O)OCC1OC(n2ccc(N)nc2=O)C(O)C1O (stereo unspecified)
inactive: [1] -11.2% | [2] -20.1% | [3] -9.55% | [4] 7.15% | [5] -12.2% | [6] -9%

CC(C)NC(=O)C(Cl)CCl (stereo unspecified)
inactive: [1] 13.7% | [2] 8.9% | [3] 18.3% | [4] 11.5% | [5] 2.8% | [6] 6.7%

CC(C)(C)NP(=O)(NC(C)(C)C)NC(C)(C)C
inactive: [1] 5.65% | [2] -9.6% | [3] -17.2% | [4] 4.85% | [5] -8.5% | [6] 8.2%

O=C(c1cc(N(CCCl)CCCl)c([N+](=O)[O-])cc1[N+](=O)[O-])N1CCOCC1
inactive: [1] -1.6% | [2] -3.55% | [3] 13.2% | [4] 3.55% | [5] 19.3% | [6] -3.75%

CCOP(=O)(O)C1CCCC(C)[N-]1.CCOP(=O)(O)C1CCCC(C)[N-]1.CCOP(=O)(O)C1CCCC(C)[N-]1.[Ti+3] (stereo unspecified)
inactive: [1] 1.7% | [2] 0.1% | [3] -6.55% | [4] -24.1% | [5] -6.3% | [6] 2.6%

CN(C)C(=O)CCCc1ccc(N(CCCl)CCCl)cc1
inactive: [1] 19.6% | [2] -1.85% | [3] 5.3% | [4] 9.55% | [5] -0.9% | [6] 9.6%

N.N.N.N.N.N.O=N[O-].[Br-].[Co+3].[Co+3].[OH3+].[OH3+]
inactive: [1] 7.15% | [2] 9.25% | [3] -15.4% | [4] 15.9% | [5] 6.25% | [6] -7.9%

COc1ccc(OP2OCC(C)O2)cc1 (stereo unspecified)
inactive: [1] -1.1% | [2] -46.8% | [3] -10.4% | [4] -30% | [5] -2.6% | [6] 2.5%

Cc1ccc([NH-])c([NH-])c1.[Cl][Pt+2][Cl]
inactive: [1] 22.1% | [2] 0.25% | [3] 30.4% | [4] 12.3% | [5] -2.85% | [6] 13.7%

O=C1NC(=O)C(Cc2cccc(Cl)c2)C(=O)N1
inactive: [1] 15.1% | [2] -6.9% | [3] -15.8% | [4] -8.05% | [5] 0.55% | [6] -36%

NS(=O)(=O)CC1CC[CH-]CC1.[Cl-].[Cl-].[Cl-].[Cl-].[Cl-].[Sb+5].c1ccncc1
inactive: [1] 11.3% | [2] -14.1% | [3] -10% | [4] -12.2% | [5] -20.4% | [6] 18.1%

CNC(=O)Oc1cccc(N)c1
inactive: [1] 5.35% | [2] -1.1% | [3] 5.85% | [4] 7.3% | [5] -22.1% | [6] -0.05%

Nc1nc(N)c2[nH]c(N)nc2n1
inactive: [1] -9.65% | [2] -12.2% | [3] -8.9% | [4] -14.4% | [5] 3.45% | [6] -55.3%

[CH3][Sn]([CH3])([O]S(=O)c1ccc(Cl)cc1)[O]S(=O)c1ccc(Cl)cc1 (stereo unspecified)
inactive: [1] 15.7% | [2] -9.3% | [3] -19.8% | [4] 14.7% | [5] -4.7% | [6] -11.1%

O=[N+]([O-])OC(c1ccncc1)C(O[N+](=O)[O-])c1ccncc1 (stereo unspecified)
inactive: [1] 7.7% | [2] -2.35% | [3] -6.25% | [4] 16.9% | [5] -5.3% | [6] 21.3%

NCC(=O)c1ccc(O)c(O)c1
inactive: [1] -8.85% | [2] -7.05% | [3] -4.35% | [4] 2.8% | [5] 16.4% | [6] -8.55%

O=S(=O)(O)c1ccc([Se][Se]c2ccc(S(=O)(=O)O)cc2)cc1
inactive: [1] 5.8% | [2] -12.9% | [3] -18.1% | [4] -33.5% | [5] -19.2% | [6] -17.4%

Clc1ccc(N=P(c2ccccc2)(c2ccccc2)c2ccccc2)cc1.[Cl][Cd][Cl]
active: [1] 95% | [2] 71% | [3] 81.8% | [4] 75.9%
inactive: [5] 64.2% | [6] 69%

CN(C)CCN1C(=O)CN=C(c2ccccc2Cl)c2cc(Cl)ccc21
inactive: [1] 15.8% | [2] 12.2% | [3] 27% | [4] 2.75% | [5] 0.2% | [6] 27.6%

NC(c1ccccc1)C(O)c1ccc(O)cc1 (stereo unspecified)
inactive: [1] 19.4% | [2] 12.3% | [3] 10.1% | [4] -10.6% | [5] 1.05% | [6] -8.35%

O=C1CC=C2C3CC4N(CCC45c4ccccc4N1C25)C/C3=C\CO (stereo unspecified)
inactive: [1] 22.8% | [2] -11.7% | [3] -5.3% | [4] 0% | [5] 37% | [6] -38%

Cn1nnc(-c2nnn(C)n2)n1
inactive: [1] -19.1% | [2] -12.5% | [3] -8.65% | [4] -14.8% | [5] -15.9% | [6] -19.6%

CC(C)COP(=O)(Cc1ccccc1)OCC(C)C
inactive: [1] 8.85% | [2] 5.65% | [3] -0.5% | [4] 11.8% | [5] 5% | [6] -6.2%

C/C(=N\N=C(N)N)C(CN(C)C)C(c1ccccc1)c1c(O)c2ccccc2oc1=O (stereo unspecified)
inactive: [1] 25.6% | [2] 23.4% | [3] -4.45% | [4] 13.8% | [5] -1.5% | [6] 16.8%

Cc1cc(Cl)ccc1O
inactive: [1] -1.2% | [2] -14.8% | [3] -0.3% | [4] 0.5% | [5] -3.1% | [6] -1.7%
